Reference: PubChem BioAssay (EPA / NIEHS)
Active and inactive are the calls of the source. Rule for the calls: active = hit-call score of the fitted dose curve at least 0.9, where 1 is the maximum; inactive = score below 0.9.

Experiments:
[1] = ATG_E_Box_CIS: Attagene CIS-FACTORIAL HepG2 Assay for human Enhancer Box (E-box) (AID 2282936); conditions: HepG2 E-box cis-reporter transcription, actives raise or lower the signal
In short: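 Multiplexed CIS reporter system in transiently transfected HepG2 cells measures native transcription factor activity. Reporter RNA after 24 h exposure is profiled by RT-PCR-capillary electrophoresis.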

[2] = ATG_M_61_CIS: Attagene CIS-FACTORIAL HepG2 Assay for M61 Transcription Factor (Internal Marker) (AID 2282937); conditions: HepG2 Attagene CIS-FACTORIAL M61 internal marker reporter; actives raise or lower the signal
In short: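 Human liver HepG2, transient MRTU transfection (cis promoter elements), 24 h compound. Total RNA → oligo(dT) RT → PCR → FAM label → HpaI → CE. Internal background marker; bidirectional fitting, DMSO = baseline.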

[3] = ATG_EGR_CIS: Attagene CIS-FACTORIAL HepG2 Assay for human Early Growth Response 1 (EGR1) (AID 2282938); conditions: HepG2 Attagene CIS-FACTORIAL EGR reporter mRNA; actives raise or lower the signal
In short: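 Transient transfection of human HepG2 with multiple cis-regulated reporter units, chemical exposure 24 h, total RNA isolated. Reverse transcription, PCR, fluorescent labelling and capillary electrophoresis quantify reporter transcripts; activity fitted bidirectionally against DMSO.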

[4] = ATG_M_19_CIS: Attagene CIS-FACTORIAL HepG2 Assay for M19 Transcription Factor (Internal Marker) (AID 2282939); conditions: HepG2 Attagene CIS-FACTORIAL M19 internal marker reporter; actives raise or lower the signal
In short: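 Background-control endpoint from a multiplexed HepG2 reporter panel. Cells carrying cis-regulated reporter constructs are treated 24 h, then reporter transcripts are amplified, fluorescently labelled and sized by capillary electrophoresis. DMSO defines baseline.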

[5] = ATG_ERE_CIS: Attagene CIS-FACTORIAL HepG2 Assay for Estrogen Response Element (ERE) (AID 2282940); conditions: HepG2 ERE cis-reporter, Attagene RNA transcript; actives raise or lower the signal
In short: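 Cells used were human hepatoma HepG2, transfected with multiple reporter transcription units under cis-regulatory promoters. Reporter mRNA, read 24 h post-dosing via fluorescent RT-PCR products on capillary electrophoresis, was fitted bidirectionally relative to DMSO.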

[6] = ATG_Ets_CIS: Attagene CIS-FACTORIAL HepG2 Assay for human Erythroblast Transformation Specific (ETS) (AID 2282941); conditions: HepG2 ETS cis-reporter transcription, actives raise or lower the signal
In short: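 After transient cis-reporter transfection, HepG2 cells receive test chemical for 24 h. Reporter mRNA levels, measured by RT-PCR and capillary electrophoresis fluorescence, are analysed bidirectionally relative to the DMSO baseline.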

[7] = biological target: Hepatocyte nuclear factor 3-beta (Homo sapiens) (UniProt Q9Y261); test: ATG_FoxA2_CIS: Attagene CIS-FACTORIAL HepG2 Assay for human Forkhead box A2 (FOXA2) (AID 2282942); conditions: HepG2 cis-reporter transcription factor activity, 24 h; actives raise or lower the signal
Hepatocyte nuclear factor 3-beta (Homo sapiens), sequence (Q9Y261 whole entry, looked up): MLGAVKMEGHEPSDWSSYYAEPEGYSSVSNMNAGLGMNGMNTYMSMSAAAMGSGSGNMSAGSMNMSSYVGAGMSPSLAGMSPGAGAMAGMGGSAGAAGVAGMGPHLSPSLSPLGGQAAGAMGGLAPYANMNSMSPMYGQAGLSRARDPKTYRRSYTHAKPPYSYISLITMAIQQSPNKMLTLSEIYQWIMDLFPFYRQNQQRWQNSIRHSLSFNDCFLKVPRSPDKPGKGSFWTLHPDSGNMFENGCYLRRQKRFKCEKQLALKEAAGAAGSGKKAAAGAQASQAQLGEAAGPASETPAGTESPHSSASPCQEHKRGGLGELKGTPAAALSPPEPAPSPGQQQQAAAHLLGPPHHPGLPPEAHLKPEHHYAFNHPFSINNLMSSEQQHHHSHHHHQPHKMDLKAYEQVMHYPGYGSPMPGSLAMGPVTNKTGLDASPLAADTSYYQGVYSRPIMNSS
In short: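 Transient MRTU transfection of HepG2 liver cells; 24 h treatment; total RNA → oligo(dT) RT → PCR → FAM primer extension → HpaI cut → CE. Bidirectional fit vs DMSO.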

[8] = ATG_FoxO_CIS: Attagene CIS-FACTORIAL HepG2 Assay for human Forkhead box O (FoxO) (AID 2282943); conditions: HepG2 Attagene cis-reporter, FoxO element, mRNA; actives raise or lower the signal
In short: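 HepG2 cells transiently transfected with cis-promoter-driven multiple reporter transcription units; 24 h after chemical dosing, reporter mRNA quantified by RT-PCR, fluorescent primer extension, HpaI digestion and capillary electrophoresis. Bidirectional fitting versus DMSO baseline.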

[9] = ATG_GATA_CIS: Attagene CIS-FACTORIAL HepG2 Assay for human GATA Binding Protein (AID 2282944); conditions: HepG2 GATA cis-element reporter, Attagene multiplex mRNA; actives raise or lower the signal
In short: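 Endogenous transcription factor activity was captured through cis-promoter-driven reporters in transfected HepG2 cells. After 24 h exposure, reporter transcripts were quantified by RT-PCR with fluorescent capillary electrophoresis, and responses fitted both directions against DMSO.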

[10] = ATG_GLI_CIS: Attagene CIS-FACTORIAL HepG2 Assay for human Zinc Finger Protein GLI1 (AID 2282945); conditions: HepG2, Attagene cis-factorial reporter mRNA, GLI element; actives raise or lower the signal
In short: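 HepG2 cells transiently transfected with cis-promoter multiplexed reporter units report endogenous transcription factor activity. After 24 h chemical exposure, reporter mRNA was quantified by RT-PCR, 6-FAM labelling, HpaI digestion and capillary electrophoresis, with bidirectional fitting against DMSO.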

Row | SMILES | outcome [1] | outcome [2] | outcome [3] | outcome [4] | outcome [5] | outcome [6] | outcome [7] | outcome [8] | outcome [9] | outcome [10] | AC50 [5] | AC50 [3] | AC50 [10] | AC50 [6] | AC50 [1] | AC50 [2] | AC50 [4] | AC50 [9]
1 | O=[N+]([O-])c1cc(Cl)ccc1Cl | inactive | inactive | inactive | inactive | inactive | inactive | inactive | inactive | inactive | inactive |  |  |  |  |  |  |  | 
2 | CCCN(CCC)c1c([N+](=O)[O-])cc(C(C)C)cc1[N+](=O)[O-] | inactive | inactive | inactive | inactive | inactive | inactive | inactive | inactive | inactive | inactive |  |  |  |  |  |  |  | 
3 | CNC(=O)Oc1ccc(N(C)C)c(C)c1 | inactive | inactive | inactive | inactive | inactive | inactive | inactive | inactive | inactive | inactive |  |  |  |  |  |  |  | 
4 | CCOP(=S)(OCC)SCSCC | inactive | inactive | inactive | inactive |  | inactive | inactive | inactive | inactive | inactive | 14.9 µM (active) |  |  |  |  |  |  | 
5 | CCOC(=O)c1ccccc1C(=O)OCC | inactive | inactive | inactive | inactive | inactive | inactive | inactive | inactive | inactive | inactive |  |  |  |  |  |  |  | 
6 | O=C(O)C(F)(OC(F)(F)C(F)(F)C(F)(F)F)C(F)(F)F (stereo not given) | inactive | inactive | inactive | inactive | inactive | inactive | inactive | inactive | inactive | inactive |  |  |  |  |  |  |  | 
7 | CCCCC(CC)COP(=O)(Oc1ccccc1)Oc1ccccc1 (stereo not given) | inactive | inactive |  | inactive |  | inactive | inactive | inactive | inactive |  | 6.77 µM (active) | 57.6 µM (active) | 100 µM (active) |  |  |  |  | 
8 | C=CC(=O)OCC(F)(F)C(F)F | inactive | inactive | inactive | inactive | inactive | inactive | inactive | inactive | inactive | inactive |  |  |  |  |  |  |  | 
9 | O=S(=O)(c1ccc(O)cc1)c1ccc(O)cc1 | inactive | inactive | inactive | inactive |  | inactive | inactive | inactive | inactive | inactive | 1.7 µM (active) |  |  |  |  |  |  | 
10 | ClC(Cl)(Cl)c1ccccc1 | inactive | inactive | inactive | inactive |  | inactive | inactive | inactive | inactive | inactive | 45.1 µM (active) |  |  |  |  |  |  | 
11 | CCOP(=S)(OCC)SCn1nnc2ccccc2c1=O | inactive | inactive |  | inactive |  | inactive | inactive | inactive | inactive | inactive | 7.39 µM (active) | 9.67 µM (active) |  |  |  |  |  | 
12 | CCCCN(CCCC)N=O | inactive | inactive | inactive | inactive | inactive | inactive | inactive | inactive | inactive | inactive |  |  |  |  |  |  |  | 
13 | CCC(C)(C)c1ccc(O)cc1 | inactive | inactive | inactive | inactive |  | inactive | inactive | inactive | inactive | inactive | 2.25 µM (active) |  |  |  |  |  |  | 
14 | Nc1ccc(Sc2ccc(N)cc2)cc1 | inactive | inactive | inactive | inactive |  | inactive | inactive | inactive | inactive | inactive | 14.4 µM (active) |  |  |  |  |  |  | 
15 | O=C(O)C(F)(F)OC(F)(F)C(F)(F)OC(F)(F)C(=O)O | inactive | inactive | inactive | inactive | inactive | inactive | inactive | inactive | inactive | inactive |  |  |  |  |  |  |  | 
16 | NC(=O)C(F)(F)C(F)(F)F | inactive | inactive | inactive | inactive | inactive | inactive | inactive | inactive | inactive | inactive |  |  |  |  |  |  |  | 
17 | O=P(OCC(Br)CBr)(OCC(Br)CBr)OCC(Br)CBr (stereo not given) | inactive | inactive |  | inactive | inactive | inactive | inactive | inactive | inactive | inactive |  | 7.19 µM (active) |  |  |  |  |  | 
18 | N#Cc1c(-c2ccc(Cl)cc2)[nH]c(C(F)(F)F)c1Br | inactive | inactive | inactive | inactive | inactive |  | inactive | inactive | inactive | inactive |  |  |  | 19.8 µM (active) |  |  |  | 
19 | CC(Cl)(Cl)C(=O)O | inactive | inactive | inactive | inactive | inactive | inactive | inactive | inactive | inactive | inactive |  |  |  |  |  |  |  | 
20 | CC(=O)c1ccc(-c2ccccc2)cc1 | inactive | inactive | inactive | inactive |  | inactive | inactive | inactive | inactive | inactive | 6.56 µM (active) |  |  |  |  |  |  | 
21 | Cc1c([N+](=O)[O-])cc2c(c1[N+](=O)[O-])C(C)(C)CC2(C)C | inactive | inactive | inactive | inactive | inactive | inactive | inactive | inactive | inactive | inactive |  |  |  |  |  |  |  | 
22 | Oc1ccccc1Br | inactive | inactive | inactive | inactive | inactive | inactive | inactive | inactive | inactive | inactive |  |  |  |  |  |  |  | 
23 | Cc1cc(C)c(C(=O)P(=O)(c2ccccc2)c2ccccc2)c(C)c1 |  |  |  |  |  | inactive | inactive | inactive |  |  | 8.69 µM (active) | 41.3 µM (active) | 60 µM (active) |  | 54.9 µM (active) | 60.7 µM (active) | 61.5 µM (active) | 54.9 µM (active)
24 | OCC(F)(F)OC(F)(F)C(F)(F)OC(F)(F)C(F)(F)OC(F)(F)CO | inactive | inactive | inactive | inactive |  | inactive | inactive | inactive | inactive | inactive | 0.506 µM (active) |  |  |  |  |  |  | 
25 | CCOP(=O)(O)C(N)=O | inactive | inactive | inactive | inactive | inactive | inactive | inactive | inactive | inactive | inactive |  |  |  |  |  |  |  | 
